# Test results taken from the supplement of paper PMC7156485.
# How the values were obtained:
# Conditions in all cases: concentration: 10 µM; 24 h
# HCC1569 [1] = assay: cell number relative to DMSO (% of DMSO); higher = more cells (less growth inhibition / toxicity)
# How it was run: (§1)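 Cells were seeded at 800 per well in 384-well plates with RPMI containing 10% FBS; both HCC1569 and TDF lines were used. Compounds were added at 10 µM for 24 h at 37 °C, in triplicate, before fixation in 3.7% formaldehyde and staining with a rabbit anti-H1.0 antibody, an AlexaFluor 647 secondary and DAPI. H1.0 nuclear intensity or cell number is reported as percent of the plate control using the median of replicates, and HCC1569 values were smoothed for positional effects.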
# TDF [2] = assay: as above
# How it was run: as §1
# TDF [3] = assay: H1.0 immunofluorescence intensity relative to DMSO (% of DMSO); higher = stronger H1.0 induction, active = 120 or more
# How it was run: as §1
# HCC1569 [4] = assay: H1.0 immunofluorescence intensity relative to DMSO (% of DMSO); higher = stronger H1.0 induction, active = 140 or more
# How it was run: as §1
# 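Throughout, for H1.0 immunofluorescence intensity relative to DMSO: TDF is a line of transformed human dermal fibroblasts of mesenchymal origin.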
# 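Throughout, for cell number relative to DMSO: TDF denotes transformed human dermal fibroblasts of mesenchymal origin.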
Structure (SMILES),cell number (HCC1569 [1]),cell number (TDF [2]),H1.0 immunofluorescence intensity (TDF [3]),H1.0 immunofluorescence intensity (HCC1569 [4])
O=C1CC(c2ccccc2)Oc2cc(O)cc(O)c21 (configuration not stated) [Pinocembrin],106,100,99 (inactive),91.1 (inactive)
C[C@]12CCC(=O)C=C1CC[C@@H]1[C@@H]2[C@@H](O)C[C@@]2(C)[C@H]1CC[C@]2(O)C(=O)COC(=O)CCC(=O)[O-].[Na+],96.3,99.8,82.3 (inactive),103 (inactive)
COc1ccccc1N1CCN(CCCCNC(=O)c2ccc3ccccc3c2)CC1 [N-{4-[4-(2-methoxyphenyl)-1-piperazinyl]butyl}-2-naphthamide],96.6,98.1,96.7 (inactive),114 (inactive)
Cc1ccc(C)c(-c2cc(C(F)(F)F)nn2-c2ccc(S(N)(=O)=O)cc2)c1,101,96.8,97.5 (inactive),101 (inactive)
CC1(C)CCC(C)(C)c2cc(C3(c4ccc(C(=O)O)cc4)OCCO3)ccc21,100,99,92.3 (inactive),92.2 (inactive)
CCCSc1ccc2nc(NC(=O)OC)[nH]c2c1 [Albendazole],61.4,9.62,149 (active),176 (active)
CC(N)=NCCC[C@H](N)C(=O)O.Cl [L-N5-(1-Iminoethyl)ornithine hydrochloride],101,108,92.8 (inactive),93.3 (inactive)
O=[N+]([O-])c1ccc(Nc2nc(N3CCOCC3)nc(N3CCOCC3)n2)cc1,96.5,99,95.8 (inactive),102 (inactive)
